13 compounds from PubChem BioAssay (NCI) can be followed below.

Some test systems named below: SR leukemia; RPMI-8226 leukemia; OVCAR-8 ovarian; OVCAR-5 ovarian; OVCAR-4 ovarian; SK-OV-3 ovarian; IGROV1 ovarian; OVCAR-3 ovarian; HS 578T breast; NCI/ADR-RES ovarian.
What all share (experiment): NCI-60 one-dose screen, 48 h (100 = growth as untreated, 0 = no growth, -100 = all killed)
What all share (conditions): 10 µM unless noted

SMILES strings stand for the structures. About 83,000 compounds went through this panel and 20% of them were active in at least one assay; those are over-represented in the sample as a whole.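 Each cell line was grown in a 96-well plate and treated with one concentration of compound for 48 hours. Values below 10 were considered active.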 Values without a mark were called inactive. The source made the active and inactive calls.

In the case of `Cc1ccc(/C=C/C(=O)Nc2ncc(Cc3ccc(F)cc3)s2)o1`, the growth is 18.9% in the assay with SR leukemia; 54.2% in the assay on RPMI-8226 leukemia; 77.6% with OVCAR-8 ovarian; 64.1% in the assay on OVCAR-5 ovarian; 85.4% with OVCAR-4 ovarian; 64.6% in the assay with SK-OV-3 ovarian. Besides, the growth with IGROV1 ovarian is 54.1%; in the assay on OVCAR-3 ovarian it was 36.9%; in the assay on HS 578T breast, 49.2%; in the assay on NCI/ADR-RES ovarian, 55.7%.

With `CC1C=CC(OC(=O)C(C)(O)CCC(O)(C(=O)OC2CC(O)C(C(C)C)CC2(C)O)C(C)C)(C(C)C)CC1` (stereo not given), the growth is -24.7% [4.63 µM] (active) in the assay with SR leukemia; -39.7% [4.63 µM] (active) in the assay on RPMI-8226 leukemia; -9.1% [4.63 µM] (active) in the assay on OVCAR-8 ovarian; -85.3% [4.63 µM] (active) with OVCAR-5 ovarian; -90.5% [4.63 µM] (active) in the assay with OVCAR-4 ovarian; -91.5% [4.63 µM] (active) in the assay with SK-OV-3 ovarian. In addition, the growth with IGROV1 ovarian was -70.6% [4.63 µM] (active); with OVCAR-3 ovarian, -94.3% [4.63 µM] (active); with HS 578T breast, 22.4% [4.63 µM]; with NCI/ADR-RES ovarian it was -9.57% [4.63 µM] (active).

For the compound `CC(=O)/C(=C/c1ccc([N+](=O)[O-])cc1)C(=O)c1ccccc1`, the growth with SR leukemia was -0.146% (active); in the assay with RPMI-8226 leukemia it was 8.32% (active); with OVCAR-8 ovarian, 94.4%; with OVCAR-5 ovarian it was 112%; in the assay on OVCAR-4 ovarian, 93.7%; in the assay with SK-OV-3 ovarian, 101%. Moreover, the growth in the assay with IGROV1 ovarian was 82.9%; in the assay with OVCAR-3 ovarian, 96.5%; in the assay on HS 578T breast it was 92.3%; in the assay with NCI/ADR-RES ovarian it was 83.7%.

Consider `COc1cc2c(c(OC)c1OC)C(=O)CC(c1cccc(NC(=O)c3ccc(C#N)cc3)c1)O2` (stereo not given), for which the growth with SR leukemia was 41.7%; in the assay on RPMI-8226 leukemia it was 30.8%; in the assay on OVCAR-8 ovarian it was 40.9%; in the assay with OVCAR-5 ovarian, 101%; in the assay with OVCAR-4 ovarian it was 63%; with SK-OV-3 ovarian, 99.1%. For the same compound, the growth was 85.5% with IGROV1 ovarian, 76.5% in the assay with OVCAR-3 ovarian, 90.3% in the assay with HS 578T breast and 50.7% in the assay on NCI/ADR-RES ovarian.

Consider `N=C(N)c1ccc(-c2ccc(-c3cc(Cl)cc(Cl)c3)s2)nc1`, for which the growth was 8.46% (active) with SR leukemia; 8.67% (active) in the assay on RPMI-8226 leukemia; -17.5% (active) with OVCAR-8 ovarian; 93.9% in the assay on OVCAR-5 ovarian; 59.1% in the assay on OVCAR-4 ovarian; 84.1% in the assay with SK-OV-3 ovarian. The growth in the assay on IGROV1 ovarian was 46.7%; in the assay on OVCAR-3 ovarian, 19.8%; with HS 578T breast it was 94%; in the assay on NCI/ADR-RES ovarian, 91.4%.

Turning to `CCOc1ccc(-n2nc(C(=O)NCc3ccccc3OC)nc2-c2cc(OC)c(OC)c(OC)c2)cc1`, the growth was 35.9% with SR leukemia; 26.9% in the assay with RPMI-8226 leukemia; 43.7% in the assay on OVCAR-8 ovarian; 74.2% with OVCAR-5 ovarian; 23.4% with OVCAR-4 ovarian; 67.1% with SK-OV-3 ovarian. For the same compound, the growth was 43.7% in the assay with IGROV1 ovarian, 49.4% in the assay with OVCAR-3 ovarian, 55.1% with HS 578T breast and 27.8% with NCI/ADR-RES ovarian.

For `O=C(O)c1cn(C2CC2)c2cc(N3CCN(C(=O)Nc4nc(-c5ccc(Br)cc5)cs4)CC3)c(F)cc2c1=O`, the growth is 21.5% in the assay with SR leukemia; -9.26% (active) in the assay on RPMI-8226 leukemia; 10% in the assay on OVCAR-8 ovarian; 32.5% in the assay with OVCAR-5 ovarian; 26.6% in the assay on OVCAR-4 ovarian; 0.843% (active) in the assay with SK-OV-3 ovarian. Moreover, the growth in the assay with IGROV1 ovarian is 28.8%; in the assay with OVCAR-3 ovarian it was 8.58% (active); with HS 578T breast it was 3.4% (active); in the assay with NCI/ADR-RES ovarian, 69.4%.

On to `CC/C=C\CCC/C=C1/C(=O)C=C[C@@H]1C/C=C\CCCC(=O)OC`, for which the growth in the assay with SR leukemia is 2.36% (active); with RPMI-8226 leukemia, 1.41% (active); in the assay on OVCAR-8 ovarian it was 14.2%; with OVCAR-5 ovarian it was 73.5%; with OVCAR-4 ovarian, 76.6%; in the assay on SK-OV-3 ovarian, 119%. The growth in the assay with IGROV1 ovarian is 84.2%; in the assay with OVCAR-3 ovarian, 26.7%; in the assay with HS 578T breast, 37.2%; with NCI/ADR-RES ovarian it was 25.9%.

In the case of `COc1ccc(CCN2C(=O)/C(=C/c3ccc(C4Oc5ccccc5C5CC(c6ccccc6)=NN54)cc3)SC2=S)cc1` (stereo not given), the growth with SR leukemia is 105%; in the assay on RPMI-8226 leukemia, 96%; with OVCAR-8 ovarian, 108%; in the assay with OVCAR-5 ovarian, 103%; in the assay with OVCAR-4 ovarian it was 109%; with SK-OV-3 ovarian, 103%. Also, the growth in the assay on IGROV1 ovarian is 100%; in the assay with OVCAR-3 ovarian, 105%; with HS 578T breast, 103%; in the assay on NCI/ADR-RES ovarian, 110%.

On to `O=C(Cc1ccc(NC(=O)c2cccc(Cl)c2)cc1)NCc1ccccc1`, for which the growth is 11.3% in the assay with SR leukemia; 65.8% in the assay on RPMI-8226 leukemia; 67.1% in the assay with OVCAR-8 ovarian; 73.2% with OVCAR-5 ovarian; 82.8% in the assay with OVCAR-4 ovarian; 57.6% in the assay with SK-OV-3 ovarian. Also, the growth in the assay on IGROV1 ovarian was 49.4%; in the assay with OVCAR-3 ovarian, 16.7%; with HS 578T breast, 32.9%; in the assay on NCI/ADR-RES ovarian, 50.5%.

As for `CC1CCN(C(=S)SCC(=O)NC(=O)c2ccccc2)CC1`, the growth is 80.6% in the assay on SR leukemia; 102% with RPMI-8226 leukemia; 112% in the assay with OVCAR-8 ovarian; 101% in the assay with OVCAR-5 ovarian; 96.6% in the assay with OVCAR-4 ovarian; 104% in the assay on SK-OV-3 ovarian. Moreover, the growth was 107% in the assay on IGROV1 ovarian, 111% in the assay on OVCAR-3 ovarian, 102% in the assay on HS 578T breast and 105% in the assay with NCI/ADR-RES ovarian.

On to `COC(=O)CCC/C=C\C[C@H]1C=CC(=O)/C1=C/C[C@@H](O)C/C=C\CC(F)(F)F`, for which the growth was 4% (active) in the assay on SR leukemia; -11.8% (active) in the assay with RPMI-8226 leukemia; 8.95% (active) with OVCAR-8 ovarian; 39% with OVCAR-5 ovarian; 34% in the assay on OVCAR-4 ovarian; 77.4% in the assay with SK-OV-3 ovarian. Besides, the growth in the assay with IGROV1 ovarian was 12.1%; in the assay with OVCAR-3 ovarian, -3.96% (active); in the assay with HS 578T breast, 41.9%; in the assay with NCI/ADR-RES ovarian, 14%.

On to `COc1ccc(-c2ccc(-c3ccc(C(=N)N)nc3)s2)cc1Cl`, for which the growth in the assay on SR leukemia is -7.17% (active); in the assay on RPMI-8226 leukemia, -45.4% (active); in the assay with OVCAR-8 ovarian, -28.5% (active); with OVCAR-5 ovarian, -37.6% (active); in the assay on OVCAR-4 ovarian, -79.5% (active); in the assay with SK-OV-3 ovarian, 97.1%. Besides, the growth with IGROV1 ovarian is -87.8% (active); in the assay with OVCAR-3 ovarian, -90.6% (active); with HS 578T breast, -48.3% (active); with NCI/ADR-RES ovarian, 37.7%.
